Cruzain Triton – cruzain (T. cruzi) inhibition with detergent. actives 0.43% (n = 200,000). AID 1478. P25779. Potency, µM, inactives show max response, negative = inhibition, most hits filed as inhibitors. purified cruzain, Z-FR-AMC fluorescence, 0.01% Triton;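 further: plate controls were neutral wells for no effect and buffer without enzyme for full effect; nearly all actives have a fitted effect of over 40% in size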
Target sequence (P25779 123-467 limits assumed): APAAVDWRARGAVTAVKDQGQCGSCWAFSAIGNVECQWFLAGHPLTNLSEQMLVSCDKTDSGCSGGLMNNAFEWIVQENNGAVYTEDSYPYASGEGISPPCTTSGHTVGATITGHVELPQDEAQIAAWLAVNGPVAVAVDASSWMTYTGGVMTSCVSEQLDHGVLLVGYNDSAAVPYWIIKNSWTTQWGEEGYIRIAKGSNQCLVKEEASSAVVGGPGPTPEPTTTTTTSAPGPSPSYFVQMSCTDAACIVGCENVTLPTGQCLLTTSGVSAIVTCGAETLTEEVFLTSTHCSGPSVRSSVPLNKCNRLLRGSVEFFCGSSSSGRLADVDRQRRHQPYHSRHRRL
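Cysteine protease activity tested under reducing, mildly acidic conditions (100 mM sodium acetate pH 5.5, 5 mM DTT) plus 0.01% Triton X-100. Cruzain 1.5 nM; substrate Z-FR-AMC 2 uM; 15 min compound preincubation at room temperature.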
Cruzain inh noDet – cruzain (T. cruzi) inhibition without detergent; AID 1476; Potency, µM, for inactives: max response, negative = inhibition, hits mostly inhibitors; P25779; purified cruzain, Z-FR-AMC fluorescence, no detergent; actives 2.3% (n = 200,000);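 further: plate controls were enzyme without inhibitor for no effect and buffer without enzyme for full effect; nearly all actives have a fitted effect of over 40% in size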
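Purified cruzain at 1.5 nM, pre-incubated 15 min with compound at room temperature in 100 mM sodium acetate pH 5.5, 5 mM DTT, 0.00005% Triton X-100. Reaction started with 2 uM Z-FR-AMC; AMC fluorescence increase over 60 s gives rate.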
Starred values were filed as active, the others as inactive; ? = inconclusive. Only some compounds are listed: those with a hit (about 2.6% of all), similar ones and a draw of the others. The call rests on the fitted dose curve; in most records, active means well fitted curve in the direction sought with a large enough effect; inconclusive means small, poorly fitted or top-dose-only effect, or another doubt; inactive means no such curve, though single readings can be large; an effect the other way counts as inactive or inconclusive. Potency means the concentration at half of the fitted maximal effect.

SMILES	Cruzain Triton	Cruzain inh noDet
Cc1ccccc1NC(=O)CS(=O)(=O)c1cccc2nsnc12	-1.5%	-0.2%
O=S(=O)(c1ccc2nc(Nc3cccc(F)c3)ccc2c1)N1CCCC1	-16.7%	-28.7%
S=c1[nH]cc(-c2ccccc2)n1-c1cccc(Cl)c1	-3.0%	-12.1%
Cc1ccc(NC(=O)CN(Cc2ccccc2)S(=O)(=O)c2ccc3nc(C)sc3c2)c(C)c1	-1.5%	-2.2%
O=c1c(CCc2ccccc2)nc2cnc(Nc3ccccc3)nc2n1Cc1cccs1	3.6%	25.1µM*
Cc1ccc(C)c2nc(SCC(=O)NCc3cccs3)c(C#N)cc12	5.0%	-18.9%
N#C/C(=C\C1=C(N2CCOCC2)C(=C/c2cccc([N+](=O)[O-])c2)/CC1)C(=O)Nc1ccccc1F	-5.7%	12.6µM*
CN(C)c1ccc(-c2noc(C3CC(=O)N(c4ccc5c(c4)OCCO5)C3)n2)cc1 (configuration not stated)	-2.3%	-18.7%
Cc1cc(C)c(NC(=O)CSc2nc(C)cc(C)c2C#N)c(C)c1	1.1%	-13.0%
CCc1ccc(/C=N/NC(=O)c2cc(C3CC3)nc3ccc(Br)cc23)s1	2.6%	25.1µM*
CCS(=O)(=O)N1CCc2cc(C(=O)NCCc3ccc(OC)c(OC)c3)ccc21	-3.0%	2.1%
O=C(Nc1ccccc1)Nc1nnc(SCc2ccc(Cl)cc2)s1	-1.1%	?
Nc1ccc2cc3ccccc3cc2c1	0.5%	12.6µM*
O=S(=O)(Nc1cccc(-c2ccc(N3CCOCC3)nn2)c1)c1ccccc1C(F)(F)F	-5.4%	29.5%
Cc1cc(C)c2nc(NNC(=O)c3ccc(S(=O)(=O)N4CCc5ccccc5C4)cc3)sc2c1	3.5%	6.31µM*
C=CCSc1nnc(NC(=O)CSc2nc3ccccc3o2)s1	7.8%	15.8µM*
COC(=O)/C=C1\SC(=NC(=O)c2cccc(Cl)c2)NC1=O	14.1µM*	-12.2%
COC(=O)c1cc(C)nc2c1c(=O)nc(SCc1cccc(C)c1)n2C1CC1	3.0%	3.6%
Cc1cccc(NC(=O)c2ccc(-n3cnc4cccnc43)cc2)c1C	-5.5%	2.9%
COc1ccc(Nc2sc(C(=O)c3ccc(Cl)cc3)c(N)c2C(=O)Nc2ccccc2OC)cc1	0.1%	3.98µM*
COc1ccc(S(=O)(=O)N(C)CC(=O)Nc2ccc3c(c2)OCO3)cc1	-0.7%	-9.9%
O=C(Cc1c(O)c2ccccc2[nH]c1=O)N(Cc1ccccc1)Cc1ccccc1	-2.6%	-3.1%
Cc1nc(CC(=O)Nc2cc(Cl)ccc2C)cs1	-0.8%	-10.6%
CC(=O)c1ccc(NC(=O)c2ccc(-c3nc(COc4ccc(C)cc4)c(C)o3)cc2)cc1	-2.9%	1µM*
Cc1cccc(C)c1NS(=O)(=O)c1ccc(NS(=O)(=O)c2ccc3c(c2)OCCO3)cc1	-8.3%	-5.7%
SMILES	Cruzain Triton	Cruzain inh noDet
O=C(CSc1ccc(-c2nc3ccccc3[nH]2)cn1)Nc1ccc(S(=O)(=O)N2CCCC2)cc1	-3.6%	31.6µM*
CC1=C(C(N)=O)C(c2ccc(C(C)C)cc2)n2nc(SCc3ccccc3)nc2N1 (configuration not stated)	1.2%	?
CCc1nnc(NC(=O)c2ccc(S(=O)(=O)N3CCc4ccccc4C3)cc2)s1	3.6%	?
O=C(Nc1nc(-c2cc3ccccc3oc2=O)cs1)c1ccco1	-6.7%	-5.2%
CS(=O)(=O)N1CCC2(CC1)CN(c1ncccn1)C2	-2.5%	15.8µM*
O=C(N/N=C/c1ccc([N+](=O)[O-])o1)c1cc(-c2cccc(Br)c2)nc2ccccc12	-3.3%	?
N#Cc1nc(-c2ccc(COc3ccc(Cl)cc3)o2)oc1N1CCC(C(N)=O)CC1	-8.0%	?
COc1cccc(COC(=O)c2ccc(-c3nnn(Cc4cccc(OC)c4)n3)cc2)c1	0.9%	-16.5%
Cn1c(-c2cccc(OCc3ccccc3)c2)nc2c1c(=O)[nH]c(=O)n2Cc1ccccc1	-0.8%	7.94µM*
Cc1cccc(NC(=O)c2ccc(CNS(=O)(=O)c3ccc4c(c3)C(C)(C)C(=O)N4C)cc2)c1	-4.7%	24.0%
Cc1cccc(NS(=O)(=O)c2ccc3[nH]c(=O)[nH]c3c2)c1C	-1.9%	5.8%
O=C(Nc1ccc(F)cc1F)c1cc2ccc3cccnc3c2[nH]1	-2.0%	25.1µM*
C/C(=C\CO)CCO	5.9%	-8.5%
N#C/C(=C\c1ccccc1[N+](=O)[O-])c1nc(C2CC2)cs1	-7.1%	6.8%
CCOC(=O)c1ccc(N2C(=O)c3n[nH]c(-c4cccs4)c3C2c2ccc(CC)cc2)cc1 (configuration not stated)	-6.1%	5.01µM*
CCOc1c(Cl)cc(/C=N/NC(N)=S)cc1OC	2.51µM*	0.501µM*
CC(Oc1ccccc1F)C(=O)N1CCC(c2nc3ccccc3o2)CC1 (configuration not stated)	-4.5%	-5.3%
O=[N+]([O-])c1ccc(C(c2sc3nc(-c4ccco4)nn3c2O)N2CCN(Cc3ccccc3)CC2)cc1 (configuration not stated)	-2.2%	-11.2%
CCSc1nnc(NC(=O)CSc2nc3c(c(=O)n2-c2ccccc2OC)SCC3)s1	28.2µM*	-28.5%
CCCCCC(=O)/C=C/[C@H]1[C@H](O)CC(=O)[C@@H]1C/C=C\CCCC(=O)O	4.3%	-1.9%
CC(=O)Nc1ccccc1OCc1cc(=O)n2c3c(sc2n1)CCCC3	-0.8%	3.3%
CC(C)c1cccc(C(C)C)c1NC(=O)c1ccc(OCC(=O)NCc2ccccc2)cc1	0.1%	7.94µM*
CCOc1ccc(CCNC(=O)CCCn2c(=O)c3cccn3c3cccnc32)cc1	-0.2%	4.7%
CCOc1nc(NC2CCCCC2)nc(NC(C)(C)C)n1	-9.7%	-8.9%
Oc1ccccc1Nc1nc2ccccc2n2nnnc12	-3.6%	?
SMILES	Cruzain Triton	Cruzain inh noDet
Cc1csc(NC(=O)c2cc3c(s2)CCC3)n1	-11.4%	-7.8%
O=C(O)CNCCc1ccccc1	2.8%	-5.3%
CCN(CC)c1ccc(/C=C2\CCC(/C=C(\C#N)C(=O)Nc3ccccc3F)=C2N2CCOCC2)cc1	-1.7%	?
Cc1ccc(-c2csc3ncnc(SCC(=O)NCc4ccc5c(c4)OCO5)c23)cc1	-0.9%	25.1µM*
CCC(Oc1ccccc1)C(=O)Nc1ccccc1OCc1cc(=O)n2ccccc2n1 (configuration not stated)	3.4%	6.2%
CCCOc1ccc(Cc2nn3c(=O)/c(=C/c4ccco4)sc3nc2=O)cc1	-6.1%	10µM*
Cc1ccc2oc(-c3cccc(NC(=O)c4ccc(N5CCC(C)CC5)c([N+](=O)[O-])c4)c3)nc2c1	6.1%	10.0%
O=C(c1ccc(COc2c(F)c(F)c(F)c(F)c2F)o1)N1CCN(Cc2ccc3c(c2)OCO3)CC1	28.2µM*	?
Cc1ccc(N=Cc2nc(/C=C/c3cccc([N+](=O)[O-])c3)oc2O)cc1	4.4%	5.01µM*
Cc1[nH]c2ccccc2c1/C=N/Nc1ccc([N+](=O)[O-])cc1	-1.2%	25.1µM*
CC1=N/C(=C/c2ccc([N+](=O)[O-])cc2)C(=O)N1c1ccc(Cl)cc1Cl	0.9%	-18.7%
